For 40 sequences, binding signal results are on record in publication PMC12820563, “FoxP3 forms a head-to-head dimer in vivo and stabilizes its multimerization on adjacent microsatellites”.

Over roughly 16,000 sequences, “rpm ratio (pull-down/input)” has its median near 0.5; the highest 2% begin near 5.5. Many of the other results were omitted from the sample, so the highest values are more common in it than they were.

For the experiment, the target named is T1, MBP-FoxP3dN (Mus musculus, UniProt Q99JB6 188-423).
T1 sequence: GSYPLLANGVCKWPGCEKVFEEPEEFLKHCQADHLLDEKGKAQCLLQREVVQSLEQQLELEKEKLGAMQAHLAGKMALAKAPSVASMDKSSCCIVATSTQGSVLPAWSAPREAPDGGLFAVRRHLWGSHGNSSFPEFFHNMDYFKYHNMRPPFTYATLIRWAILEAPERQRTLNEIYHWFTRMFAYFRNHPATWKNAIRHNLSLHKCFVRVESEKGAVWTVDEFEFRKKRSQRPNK
As to the kind of experiment: PD-seq (MBP pull-down with sequencing); 20 mM Tris-HCl pH 7.5, 100 mM NaCl, 1.5 mM MgCl2, 0.4 uM protein, 0.1 uM dsDNA library, 30 min, room temperature, amylose pull-down; high values mean tight binding. To be noted: protein: recombinant; tags: His6-MBP; chain copies: 2; dsDNA, one strand shown. In short, it runs like this:
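A degenerate double-stranded DNA library, filled in with Klenow, was added at 0.1 µM to 0.4 µM His6-MBP-tagged mouse FoxP3 or FoxP1 fragment lacking the N-terminus, expressed in E. coli. Incubation lasted 30 min at room temperature in Tris pH 7.5 buffer with NaCl and MgCl2, after which complexes were collected on amylose resin, washed three times, digested with proteinase K to free the DNA, barcoded by PCR and sequenced by Illumina. Binding is the pooled-replicate reads-per-million enrichment of pull-down over input.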
As to “GATGATTGTTCTCCCAGCTGATGAATTATGCTTGTCGAGTAAACAAATTTTCCTAATCTTTCTGTTCAAGCGCCATCTAC”, the binding signal is 4.71 RPM ratio (pull-down/input). Take “GATGATTGTTCTCCCAGCTGATGAATTGACACATTCGAGTAAACAAATTTTCCTAATCTTTCTGTTCAAGCGCCATCTAC”: the binding signal was 0.772 RPM ratio (pull-down/input). Turning to “GATGATTGTTCTCCCAGCTGATGAATTGATCGACTCGAGTAAACAAATTTTCCTAATCTTTCTGTTCAAGCGCCATCTAC”, the binding signal was 0.33 RPM ratio (pull-down/input). The result for “GATGATTGTTCTCCCAGCTGATGAATTATGTATTTCGAGTAAACAAATTTTCCTAATCTTTCTGTTCAAGCGCCATCTAC” reads 4.76 RPM ratio (pull-down/input); that for “GATGATTGTTCTCCCAGCTGATGAATTTCCCTTCTCGAGTAAACAAATTTTCCTAATCTTTCTGTTCAAGCGCCATCTAC”, 0.295 RPM ratio (pull-down/input).

For “GATGATTGTTCTCCCAGCTGATGAATTCTGGGGGTCGAGTAAACAAATTTTCCTAATCTTTCTGTTCAAGCGCCATCTAC”, the binding signal was 0.456 RPM ratio (pull-down/input).

On to “GATGATTGTTCTCCCAGCTGATGAATTTGGCGACTCGAGTAAACAAATTTTCCTAATCTTTCTGTTCAAGCGCCATCTAC”, for which the binding signal is 1.79 RPM ratio (pull-down/input). Turning to “GATGATTGTTCTCCCAGCTGATGAATTTATGCATTCGAGTAAACAAATTTTCCTAATCTTTCTGTTCAAGCGCCATCTAC”, the binding signal was 7.56 RPM ratio (pull-down/input).

Consider “GATGATTGTTCTCCCAGCTGATGAATTAGTAGTTTCGAGTAAACAAATTTTCCTAATCTTTCTGTTCAAGCGCCATCTAC”, for which the binding signal was 1.93 RPM ratio (pull-down/input). As to “GATGATTGTTCTCCCAGCTGATGAATTGAACGGGTCGAGTAAACAAATTTTCCTAATCTTTCTGTTCAAGCGCCATCTAC”, the binding signal was 0.23 RPM ratio (pull-down/input). In the case of “GATGATTGTTCTCCCAGCTGATGAATTTCGCATGTCGAGTAAACAAATTTTCCTAATCTTTCTGTTCAAGCGCCATCTAC”, the binding signal was 5.75 RPM ratio (pull-down/input). The same measure for “GATGATTGTTCTCCCAGCTGATGAATTTTGATGTTCGAGTAAACAAATTTTCCTAATCTTTCTGTTCAAGCGCCATCTAC”: 3.91 RPM ratio (pull-down/input); for “GATGATTGTTCTCCCAGCTGATGAATTTTTGCGTTCGAGTAAACAAATTTTCCTAATCTTTCTGTTCAAGCGCCATCTAC”: 2.04 RPM ratio (pull-down/input); for “GATGATTGTTCTCCCAGCTGATGAATTGAATCACTCGAGTAAACAAATTTTCCTAATCTTTCTGTTCAAGCGCCATCTAC”: 0.551 RPM ratio (pull-down/input). In the case of “GATGATTGTTCTCCCAGCTGATGAATTTATTGGTTCGAGTAAACAAATTTTCCTAATCTTTCTGTTCAAGCGCCATCTAC”, the binding signal was 5.89 RPM ratio (pull-down/input). The result for “GATGATTGTTCTCCCAGCTGATGAATTTGTGTGCTCGAGTAAACAAATTTTCCTAATCTTTCTGTTCAAGCGCCATCTAC” reads 5.67 RPM ratio (pull-down/input). Turning to “GATGATTGTTCTCCCAGCTGATGAATTTGTATTTTCGAGTAAACAAATTTTCCTAATCTTTCTGTTCAAGCGCCATCTAC”, the binding signal was 4.85 RPM ratio (pull-down/input). The same measure for “GATGATTGTTCTCCCAGCTGATGAATTTTACGATTCGAGTAAACAAATTTTCCTAATCTTTCTGTTCAAGCGCCATCTAC”: 0.308 RPM ratio (pull-down/input); for “GATGATTGTTCTCCCAGCTGATGAATTGTGTGCATCGAGTAAACAAATTTTCCTAATCTTTCTGTTCAAGCGCCATCTAC”: 2.8 RPM ratio (pull-down/input); for “GATGATTGTTCTCCCAGCTGATGAATTGTTGCAATCGAGTAAACAAATTTTCCTAATCTTTCTGTTCAAGCGCCATCTAC”: 5.54 RPM ratio (pull-down/input).

In the case of “GATGATTGTTCTCCCAGCTGATGAATTGTATGATTCGAGTAAACAAATTTTCCTAATCTTTCTGTTCAAGCGCCATCTAC”, the binding signal is 2.94 RPM ratio (pull-down/input). Take “GATGATTGTTCTCCCAGCTGATGAATTCGTCACGTCGAGTAAACAAATTTTCCTAATCTTTCTGTTCAAGCGCCATCTAC”: the binding signal is 1.77 RPM ratio (pull-down/input). For the sequence “GATGATTGTTCTCCCAGCTGATGAATTCGTATCGTCGAGTAAACAAATTTTCCTAATCTTTCTGTTCAAGCGCCATCTAC”, the binding signal was 1.53 RPM ratio (pull-down/input). “GATGATTGTTCTCCCAGCTGATGAATTTTTTACCTCGAGTAAACAAATTTTCCTAATCTTTCTGTTCAAGCGCCATCTAC”: the binding signal is 0.228 RPM ratio (pull-down/input). The result for “GATGATTGTTCTCCCAGCTGATGAATTGAATGTGTCGAGTAAACAAATTTTCCTAATCTTTCTGTTCAAGCGCCATCTAC” reads 1.26 RPM ratio (pull-down/input); that for “GATGATTGTTCTCCCAGCTGATGAATTTACGCATTCGAGTAAACAAATTTTCCTAATCTTTCTGTTCAAGCGCCATCTAC”, 6.38 RPM ratio (pull-down/input); that for “GATGATTGTTCTCCCAGCTGATGAATTGTGCATTTCGAGTAAACAAATTTTCCTAATCTTTCTGTTCAAGCGCCATCTAC”, 7.44 RPM ratio (pull-down/input). On to “GATGATTGTTCTCCCAGCTGATGAATTTATTCTATCGAGTAAACAAATTTTCCTAATCTTTCTGTTCAAGCGCCATCTAC”, for which the binding signal was 0.549 RPM ratio (pull-down/input). With “GATGATTGTTCTCCCAGCTGATGAATTTTATTTCTCGAGTAAACAAATTTTCCTAATCTTTCTGTTCAAGCGCCATCTAC”, the binding signal was 1.53 RPM ratio (pull-down/input). Take “GATGATTGTTCTCCCAGCTGATGAATTTCTTAGGTCGAGTAAACAAATTTTCCTAATCTTTCTGTTCAAGCGCCATCTAC”: the binding signal is 0.273 RPM ratio (pull-down/input). The same measure for “GATGATTGTTCTCCCAGCTGATGAATTGTAATCTTCGAGTAAACAAATTTTCCTAATCTTTCTGTTCAAGCGCCATCTAC”: 0.84 RPM ratio (pull-down/input); for “GATGATTGTTCTCCCAGCTGATGAATTAGACAAATCGAGTAAACAAATTTTCCTAATCTTTCTGTTCAAGCGCCATCTAC”: 0.417 RPM ratio (pull-down/input); for “GATGATTGTTCTCCCAGCTGATGAATTGCTGCACTCGAGTAAACAAATTTTCCTAATCTTTCTGTTCAAGCGCCATCTAC”: 1.03 RPM ratio (pull-down/input).

With “GATGATTGTTCTCCCAGCTGATGAATTGACGTCTTCGAGTAAACAAATTTTCCTAATCTTTCTGTTCAAGCGCCATCTAC”, the binding signal was 0.448 RPM ratio (pull-down/input). On to “GATGATTGTTCTCCCAGCTGATGAATTGTTTTTATCGAGTAAACAAATTTTCCTAATCTTTCTGTTCAAGCGCCATCTAC”, for which the binding signal is 3.74 RPM ratio (pull-down/input). In the case of “GATGATTGTTCTCCCAGCTGATGAATTTTTTATGTCGAGTAAACAAATTTTCCTAATCTTTCTGTTCAAGCGCCATCTAC”, the binding signal was 0.31 RPM ratio (pull-down/input). The result for “GATGATTGTTCTCCCAGCTGATGAATTGGTAGCTTCGAGTAAACAAATTTTCCTAATCTTTCTGTTCAAGCGCCATCTAC” reads 0.798 RPM ratio (pull-down/input); that for “GATGATTGTTCTCCCAGCTGATGAATTACTTCACTCGAGTAAACAAATTTTCCTAATCTTTCTGTTCAAGCGCCATCTAC”, 0.319 RPM ratio (pull-down/input); that for “GATGATTGTTCTCCCAGCTGATGAATTCTTGTCATCGAGTAAACAAATTTTCCTAATCTTTCTGTTCAAGCGCCATCTAC”, 0.625 RPM ratio (pull-down/input). For the sequence “GATGATTGTTCTCCCAGCTGATGAATTTATTTATTCGAGTAAACAAATTTTCCTAATCTTTCTGTTCAAGCGCCATCTAC”, the binding signal is 5.86 RPM ratio (pull-down/input).
